Experimental findings from PubChem BioAssay (NCI) are described below.

Molecules are shown by their SMILES. This is part of a sample that, as a whole, favours compounds with a hit. Of some 83,000 tested, about 20% had one in any assay.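 Treatment: one concentration, 48 hours, 96-well format. Scoring: percent growth, with anything below 10 considered active.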 Values without a mark were called inactive. Active and inactive are the calls of the source.

Holding throughout (assay): NCI-60 one-dose screen, 48 h (100 = growth as untreated, 0 = no growth, -100 = all killed)
One experiment relates to HCT-15 colon. As to conditions: 10 µM unless noted.
The test system of the next experiment is SNB-75 CNS. The following applies: 10 µM.
The test system of the next experiment is SNB-19 CNS. The following applies: 10 µM unless noted.
In the next experiment the test system is U251 CNS. As to conditions: 10 µM unless noted.
The subject of the next experiment is PC-3 prostate. The following applies: 10 µM unless noted.
The next experiment concerns SK-MEL-5 melanoma. The following applies: 10 µM unless noted.
The subject of the next experiment is UACC-62 melanoma. The following applies: 10 µM unless noted.
A further experiment relates to LOX IMVI melanoma. The following applies: 10 µM unless noted.
A further experiment concerns SK-MEL-28 melanoma. The following applies: 10 µM unless noted.
For the next experiment, the system named is SK-MEL-2 melanoma. As to conditions: 10 µM unless noted.
The next experiment relates to EKVX NSCLC. As to conditions: 10 µM unless noted.
A further experiment relates to SN12C renal. As to conditions: 10 µM unless noted.
The next experiment concerns UO-31 renal. As to conditions: 10 µM unless noted.
For the next experiment, the system named is ACHN renal. As to conditions: 10 µM unless noted.
A further experiment relates to CAKI-1 renal. The following applies: 10 µM unless noted.
In a further experiment the test system is A498 renal. The following applies: 10 µM unless noted.
A further experiment relates to CCRF-CEM leukemia. The following applies: 10 µM unless noted.
The next experiment deals with MOLT-4 leukemia. As to conditions: 10 µM unless noted.
The test system of the next experiment is TK-10 renal. The following applies: 10 µM unless noted.

Consider `COc1ccc(Nc2nc(N)nc3c2CCN(Cc2ccc(OC)cc2OC)C3=O)cc1`, for which the growth in the experiment with HCT-15 colon was 91%; with SNB-75 CNS, 85.7%; in the experiment with SNB-19 CNS it was 72.2%; in the experiment with U251 CNS it was 75.4%; in the experiment on PC-3 prostate, 90%; with SK-MEL-5 melanoma it was 80.7%. For the same molecule, the growth is 68% in the experiment with UACC-62 melanoma; 71.9% in the experiment on LOX IMVI melanoma; 90% in the experiment on SK-MEL-28 melanoma; 93.7% in the experiment on SK-MEL-2 melanoma; 81.5% with EKVX NSCLC; 70.7% in the experiment with SN12C renal. Also, the growth with UO-31 renal was 60.3%; in the experiment on ACHN renal, 80.7%; in the experiment with CAKI-1 renal, 92.9%; with A498 renal, 76.8%; in the experiment with CCRF-CEM leukemia it was 86.1%; in the experiment on MOLT-4 leukemia, 80.7%.
For the molecule `COc1cc(/C=C/c2cc(/C=C/c3ccc(O)c(OC)c3)n(C(N)=O)n2)ccc1O`, the growth with HCT-15 colon was 4.33% (active); in the experiment on SNB-75 CNS, -40.9% (active); in the experiment on SNB-19 CNS it was 4.95% (active); with U251 CNS, -10.9% (active); in the experiment on PC-3 prostate it was -23.5% (active); with SK-MEL-5 melanoma, -33% (active). The growth with UACC-62 melanoma is -47.2% (active); in the experiment on LOX IMVI melanoma, 1.48% (active); in the experiment on SK-MEL-28 melanoma it was -24.6% (active); with SK-MEL-2 melanoma it was -52.7% (active); in the experiment on SN12C renal, -5.22% (active); with UO-31 renal, -22.1% (active). For the same molecule, the growth in the experiment on TK-10 renal was 4.79% (active); in the experiment on ACHN renal it was -11.2% (active); in the experiment on CAKI-1 renal it was 14.1%; in the experiment on A498 renal, -24.4% (active); in the experiment with CCRF-CEM leukemia, -22.9% (active); in the experiment on MOLT-4 leukemia it was -33% (active).
Turning to `CCC(C)/C(=C\C#N)NCCCN/C(=C/C#N)C(C)CC` (stereo not drawn), the growth in the experiment on HCT-15 colon is 97%; with SNB-75 CNS it was 92.1%; in the experiment on SNB-19 CNS, 109%; with U251 CNS, 104%; in the experiment on PC-3 prostate it was 89.4%; in the experiment on SK-MEL-5 melanoma it was 108%. The growth with UACC-62 melanoma was 104%; with LOX IMVI melanoma, 93.7%; in the experiment on SK-MEL-28 melanoma it was 111%; in the experiment on EKVX NSCLC, 101%; in the experiment on SN12C renal, 99.7%; with UO-31 renal, 82.4%. Also, the growth was 119% with TK-10 renal; 97.1% in the experiment with ACHN renal; 96.5% with CAKI-1 renal; 124% in the experiment with A498 renal; 97.4% in the experiment on CCRF-CEM leukemia; 99.4% with MOLT-4 leukemia.
Consider `COc1ccc2[nH]c(=O)c3c4ccccc4cn3c2c1`, for which the growth in the experiment on HCT-15 colon was 9.19% (active); in the experiment with SNB-75 CNS, 56.5%; with SNB-19 CNS, 27.9%; with U251 CNS, 9.8% (active); with PC-3 prostate, 7.65% (active); with SK-MEL-5 melanoma, 35.1%. The growth is 28.2% in the experiment with UACC-62 melanoma; 4.23% (active) in the experiment on LOX IMVI melanoma; 54.7% in the experiment on SK-MEL-28 melanoma; 50.5% in the experiment on SK-MEL-2 melanoma; 39.1% with EKVX NSCLC; 21.5% in the experiment on SN12C renal. In addition, the growth with UO-31 renal was 9.09% (active); with TK-10 renal, 16.9%; in the experiment on ACHN renal, 23.2%; with A498 renal it was 50.3%; in the experiment on CCRF-CEM leukemia, -31.2% (active); in the experiment on MOLT-4 leukemia, 6.08% (active).
With `COc1cc2c(c(OC)c1OC)-c1ccc(N)c(=O)cc1[C@@H](NC(C)=O)CC2`, the growth with HCT-15 colon was 11.8%; with SNB-75 CNS, 33.8%; with SNB-19 CNS, 34.2%; in the experiment on U251 CNS it was 18%; in the experiment with PC-3 prostate, 29.3%; with SK-MEL-5 melanoma it was -54.3% (active). In addition, the growth with UACC-62 melanoma was 30.8%; in the experiment on LOX IMVI melanoma, 25%; in the experiment on SK-MEL-28 melanoma, 61.8%; in the experiment on EKVX NSCLC, 51.4%; in the experiment on SN12C renal it was 27.6%; in the experiment with UO-31 renal, 40%. For the same molecule, the growth with TK-10 renal is 33.4%; in the experiment with ACHN renal, 27.5%; in the experiment on CAKI-1 renal it was 19.1%; in the experiment on A498 renal, -12.7% (active); in the experiment with CCRF-CEM leukemia, 21.6%; in the experiment with MOLT-4 leukemia, 20.7%.
As for `C=C[C@@H]1C[C@H](O)Cc2cc(F)ccc2N1`, the growth was 96.4% in the experiment with HCT-15 colon; 87.9% in the experiment with SNB-75 CNS; 104% in the experiment with SNB-19 CNS; 93.3% in the experiment with U251 CNS; 97.2% with PC-3 prostate; 93.3% in the experiment on SK-MEL-5 melanoma. The growth in the experiment on UACC-62 melanoma is 99.1%; in the experiment with LOX IMVI melanoma, 94.2%; in the experiment on SK-MEL-28 melanoma, 98.7%; in the experiment on SK-MEL-2 melanoma, 123%; in the experiment on EKVX NSCLC, 89.3%; in the experiment on SN12C renal, 101%. Also, the growth is 103% in the experiment on UO-31 renal; 97.7% in the experiment with TK-10 renal; 92.3% in the experiment on CAKI-1 renal; 93.8% in the experiment with A498 renal; -66% (active) in the experiment on CCRF-CEM leukemia; -34.3% (active) in the experiment with MOLT-4 leukemia.
